Consider 107 compounds from PubChem BioAssay AID651593 (National Center for Advancing Translational Sciences (NCATS), 2012).

Out of some 1,100 compounds screened, about 860 (78%) were called active. Roughly 19% stayed inconclusive and do not appear here. The set was probably picked from earlier hits. This is one part of the list. Values without a mark were called inactive. The call rests on the fitted dose curve; in most records, active means well fitted activation curve with a large enough effect; inconclusive means small, poorly fitted or top-dose-only effect; inactive means flat fitted curve, though single readings scatter.
Potency means the concentration at half of the fitted maximal effect.

The nature of this assay: qHTS of Nrf2 Activators: Hit Validation in Primary Assay. Further: nearly all actives have a fitted effect of over 70% in size. On activation: 0% is about no effect. Conditions: Nrf2/ARE reporter cell assay; Potency: activation; series mostly up to 46.1 µM; activation: at the top concentration. In short, it runs like this: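 Luminescence from Steady-Glo lysis reagent, read after 30 min, reported ARE-luciferase activity in AREc32_fluc stable cells. Compounds were tested at several concentrations, incubated 24 h at 37 °C with 5% CO2 following overnight seeding.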
`Cc1ccc(NC(=O)/C=C/c2ccc([N+](=O)[O-])s2)cc1`: the Potency was 2.31 µM (active). As to `O=c1oc2ccc(Cl)cc2nc1/C=C(\O)c1cccs1`, the Potency was 14.6 µM (active). Take `Cc1sc(NC(=S)NC(=O)c2ccccc2)c(C#N)c1C`: the “activation” value was 17%. For `S=c1[nH]nc(-c2ccncc2)n1/N=C/C=C/c1ccco1`, the Potency was 8.2 µM (active).

Regarding `O=C(NNC(=O)C12CC3CC(CC(C3)C1)C2)c1cccc([N+](=O)[O-])c1`, the “activation” value was 26.6%. In the case of `C/C(=N\NC(=O)c1c[nH]c2ccccc12)c1ccco1`, the Potency is 3.66 µM (active). Take `Cc1ccccc1NC(=O)/C(C#N)=C/c1ccsc1`: the Potency is 4.11 µM (active).

With `c1ccc(-c2noc(-c3cccnc3)n2)cc1`, the Potency is 2.59 µM (active). On the same count and under the same terms, then `COc1nc2ccc(C)cc2cc1-c1noc(-c2ccccc2)n1`, with 2.59 µM (active). On to `CN1CCCC1CCNc1ccc2c(=O)c3ccccc3oc2c1` (configuration not stated), for which the Potency is 2.06 µM (active). On the same count and under the same terms, with `Cc1cc(C)c2c(NC(=S)NC(=O)c3ccccc3)nn(C)c2n1` the figure was 7.31 µM (active); with `CC(C)c1ccc(NC(=O)c2sccc2-n2cccc2)cc1`, 2.59 µM (active); with `O=C(NC(=S)Nc1ccc(Br)cn1)c1cccs1`, 2.91 µM (active). The same measure, in the same setting: then `COc1ccc(O)c(-c2cc(-c3ccc(F)cc3)n[nH]2)c1`, with 7.31 µM (active); and `O=C(Nc1cccc2ncccc12)c1ccc(Cl)cc1`, with 2.59 µM (active). The same measure, in the same setting: with `O=C1C(=Cc2cccc(F)c2)Cc2ccccc21` the figure was 13 µM (active). With `O=C(Nc1nnc(-c2ccccc2F)s1)C1CCCO1` (configuration not stated), the Potency was 7.31 µM (active). The same measure, in the same setting: with `O=C(CC1S/C(=N/N=C/c2ccco2)NC1=O)Nc1ccccc1` (configuration not stated) the figure was 1.84 µM (active). Same read-out and setting: then `O=C(CN1CC(=O)Oc2ccccc21)OCC(=O)c1ccc(F)cc1`, with 18.4 µM (active). With `COc1ccc(Cl)cc1C(=O)O/N=C(\N)c1ccncc1`, the Potency was 6.51 µM (active). The same measure, in the same setting: with `O=C(/C(C=Nc1cccc(C(F)(F)F)c1)=C(/O)c1ccco1)C(F)(F)F` the figure was 11.6 µM (active).

With `Cc1cc(O)c(NC(=O)c2cc([N+](=O)[O-])ccc2Cl)cc1C`, the Potency is 2.31 µM (active). In the case of `CC(=O)Nc1cc2oc3ccccc3c2cc1[N+](=O)[O-]`, the Potency was 2.59 µM (active). As to `COC(=O)c1cc2nc(-c3ccccc3)cc(C(F)(F)F)n2n1`, the Potency is 6.51 µM (active).

Turning to `COc1ccc(NC(=O)c2ccc([N+](=O)[O-])s2)c([N+](=O)[O-])c1`, the Potency is 9.2 µM (active). Take `CCCNc1ccc(-c2nc(-c3ccco3)no2)cc1[N+](=O)[O-]`: the Potency was 2.31 µM (active). As for `Cc1ccc(OCC(=O)Nc2cccc3ccccc23)c([N+](=O)[O-])n1`, the Potency is 11.6 µM (active). On the same count and under the same terms, then `O=[N+]([O-])c1ccc(Cl)cc1N/N=C/c1ccncc1`, with 0.731 µM (active); and `COc1ccc(-c2cc3ccccc3oc2=O)cc1NC(=O)c1ccc([N+](=O)[O-])o1`, with 3.26 µM (active); and `N#Cc1c(-c2ccco2)cc(-c2ccccc2)[nH]c1=O`, with 1.64 µM (active). As to `N/C(=N\OC(=O)/C=C/c1ccccc1)c1cccnc1`, the Potency is 20.6 µM (active). Still for that read-out and setting: with `O=C(Nc1ccc(F)cc1)c1nsc(Cl)c1Cl` the figure was 1.64 µM (active). On the same count and under the same terms, then `Fc1cccc(Cc2c(-c3ccco3)nc3c4ccccc4ccn23)c1`, with 2.91 µM (active); and `COc1cccc(C(=O)Nc2cc(C)c3c(=O)oc4ccccc4c3n2)c1`, with 2.06 µM (active); and `CSc1nnc(-c2ccco2)c(-c2ccco2)n1`, with 11.6 µM (active). With `O=C(Nc1cc(-c2nc3ncccc3o2)ccc1Cl)c1cccs1`, the Potency is 4.11 µM (active). On the same count and under the same terms, then `O=c1c(-c2ccco2)[n+]([O-])c2ccccc2n1OCc1c(F)cccc1F`, with 0.58 µM (active); and `CCOC(=O)c1c(NC(=O)/C=C/c2ccc(C)o2)sc(C)c1C`, with 3.26 µM (active). As for `Cn1c(=O)n(C)c2cc(NC(=O)c3cccc([N+](=O)[O-])c3)c(Br)cc21`, the Potency was 13 µM (active).

Regarding `COc1cccc(NC(=O)c2nc(SC)ncc2Cl)c1`, the Potency is 2.91 µM (active). Take `C/C(=N\NC(=O)c1cccc(S(=O)(=O)Nc2cccc(Cl)c2)c1)c1cccs1`: the “activation” value was 29.6%. As for `NC(=O)c1c(NC(=O)c2ccco2)sc2c1CCC2`, the Potency is 2.59 µM (active).

Take `O=C(CSc1ccc(-c2ccco2)nn1)N1CCCCCC1`: the Potency is 0.517 µM (active). Same read-out and setting: then `COc1ccccc1CNC(=O)COC(=O)c1cc(-c2ccco2)nc2ccccc12`, with 9.2 µM (active); and `Cc1ccc(N=C2NC(=O)S/C2=C\c2ccco2)cc1`, with 7.31 µM (active). On the same count and under the same terms, with `CS(=O)(=O)c1nc(S(=O)(=O)c2ccc(Cl)cc2)c(N2CCC3(CC2)OCCO3)s1` the figure was 9.2 µM (active).

Take `Cc1c(CN(C)C)c2c(n1C)C(=O)c1ccc(Br)cc1-2`: the Potency is 5.17 µM (active).

For `COc1cc(OC)cc(C(=O)O/N=C(\N)c2cccc(C)c2)c1`, the “activation” value is 21.2%. For `Cc1ccc(N=C2NC(=O)/C(=C/C=C/c3ccco3)S2)cc1`, the Potency is 2.06 µM (active). Regarding `COCCN(C(=O)c1ccco1)c1nc(-c2ccccc2)cs1`, the Potency was 20.6 µM (active). Same read-out and setting: then `O=[N+]([O-])c1ccc(Cl)c(/C=N/n2c(-c3ccncc3)n[nH]c2=S)c1`, with 11.6 µM (active).

As to `O=C(Nc1cc(Cl)ccc1-n1cncn1)c1ccco1`, the Potency was 10.3 µM (active). Still for that read-out and setting: then `c1coc(CSc2ncnc3c2oc2ccccc23)c1`, with 2.91 µM (active); and `O=C1N/C(=C\c2ccsc2)C(=O)N1Cc1ccc(F)cc1`, with 1.64 µM (active). On the same count and under the same terms, with `O=c1cc(/C=C/c2ccccc2)oc2ccccc12` the figure was 2.31 µM (active); with `CS(=O)(=O)Cc1nc2ccccc2oc1=O`, 20.6 µM (active); with `O=[N+]([O-])c1cccc(-c2nnc(-c3ccccc3)o2)c1`, 7.31 µM (active). `Cc1nnc2n1N=CC=C(c1ccccc1)S2`: the Potency was 3.66 µM (active). Take `CC(C)Nc1ccc(-c2nc(-c3ccco3)no2)cc1[N+](=O)[O-]`: the Potency was 2.31 µM (active).

As for `O=C1C(=Cc2ccccc2Cl)CCc2ccccc21`, the Potency is 20.6 µM (active). For `O=C(Nc1ncc2c(n1)-c1ccccc1CC2)c1ccccc1`, the Potency was 5.17 µM (active). On the same count and under the same terms, then `NC(=O)c1nc(Nc2ccccc2)sc1NC(=O)c1c(F)cccc1F`, with 2.59 µM (active); and `Cn1c(=O)c2nc(-c3ccccc3)oc2c2ccccc21`, with 1.84 µM (active). Same read-out and setting: with `Cc1nnc(NC(=O)/C=C/c2ccco2)s1` the figure was 8.2 µM (active); with `O=C(/C=C/c1ccccc1)Nc1nc(-c2cccs2)ns1`, 2.59 µM (active); with `Clc1ccccc1C=NNc1ccccn1`, 2.31 µM (active). Still for that read-out and setting: with `COC(=O)c1cc(S(=O)(=O)C(C)C)c(S(C)=O)s1` (configuration not stated) the figure was 20.6 µM (active); with `Cc1ccc(S(=O)(=O)c2nc(S(C)(=O)=O)sc2N2CCOCC2)cc1`, 8.2 µM (active).

Turning to `O=C(NNC(=O)c1nc(Cl)ccc1Cl)c1ccc(F)cc1`, the Potency was 11.6 µM (active). On to `CNS(=O)(=O)c1ccc2nc(NC(=O)/C=C/c3ccco3)sc2c1`, for which the Potency is 1.84 µM (active). Same read-out and setting: with `CNC(=O)c1ccsc1NC(=O)c1ccc(Cl)s1` the figure was 7.31 µM (active); with `O=C(NC(=S)Nc1ccccc1O)c1ccccc1Cl`, 2.31 µM (active); with `CCNc1ccc(-c2nc(-c3ccco3)no2)cc1[N+](=O)[O-]`, 1.46 µM (active). Turning to `COc1ccc(OC)c(/C=C(\C#N)c2nc(-c3ccc(F)cc3)cs2)c1`, the Potency was 2.59 µM (active). Regarding `COc1ccccc1NC(=O)c1cc(Cl)nc2ccccc12`, the Potency is 5.17 µM (active).

For the compound `COc1ccc(Cl)cc1C(=O)O/N=C(\N)c1ccccn1`, the Potency is 2.91 µM (active). In the case of `O=C(CSc1nnc(-c2cccnc2)o1)c1cc2ccccc2oc1=O`, the Potency is 18.4 µM (active). On the same count and under the same terms, then `O=[N+]([O-])c1ccc(NN=Cc2ccco2)nc1`, with 0.731 µM (active); and `c1coc(-c2ccnc3nc(-n4cccc4)nn23)c1`, with 4.11 µM (active); and `Cc1ccc(S(=O)(=O)c2nc(S(C)(=O)=O)sc2N2CCC(O)CC2)cc1`, with 9.2 µM (active). Same read-out and setting: with `Cc1ccc(S(=O)(=O)c2nc(S(C)(=O)=O)sc2N2CC(C)OC(C)C2)cc1` (configuration not stated) the figure was 18.4 µM (active); with `S=c1[nH]nc(-c2ccco2)n1/N=C/c1ccc(Br)s1`, 2.31 µM (active); with `O=[N+]([O-])c1ccccc1C=NNc1ccccc1`, 5.17 µM (active). For the compound `Clc1ccsc1-c1csc(-c2cccnc2)n1`, the Potency was 2.06 µM (active). Regarding `CCCNC(=O)c1ccc(S(=O)(=O)c2ccc(OC)cc2)c([N+](=O)[O-])c1`, the Potency is 3.66 µM (active). In the case of `COC(=O)c1sccc1NC(=O)c1cccc(F)c1`, the Potency is 18.4 µM (active). The same measure, in the same setting: with `CCOC(=O)c1ccsc1NC(=O)CCS(=O)(=O)c1ccccc1` the figure was 18.4 µM (active). For `Cc1csc(-c2ccc3cc(Cl)cc(Cl)c3n2)n1`, the Potency is 2.59 µM (active). On the same count and under the same terms, then `COc1ccc(NC(=O)CSc2ccc(-c3ccco3)nn2)cc1OC`, with 5.17 µM (active). On the same count and under the same terms, then `Clc1cc(-c2ccccc2)nc(-c2ccccc2)n1`, with 5.8 µM (active); and `COc1ccc(NC(=O)Nc2nnc(-c3ccccc3F)s2)cc1`, with 1.84 µM (active). Consider `Cc1cccc(NC(=S)NC(=O)c2ccc(Br)o2)c1`, for which the Potency is 10.3 µM (active). In the case of `O=c1nc2c(O)cccn2c2c1c(=O)[nH]c1ccccc12`, the Potency is 2.31 µM (active). As for `Cc1ccc([N+](=O)[O-])cc1NC(=O)c1ccccc1`, the Potency was 7.31 µM (active). Turning to `O=C(Nc1nc(=O)c2ccccc2s1)c1ccccc1`, the Potency is 0.731 µM (active).

On to `Clc1ccc(C=Cc2ccccn2)cc1`, for which the Potency was 5.17 µM (active). Still for that read-out and setting: then `Cc1cccc(N=C/C(C(=O)C(F)(F)F)=C(\O)c2ccco2)c1`, with 20.6 µM (active); and `Cc1cc(C)n2nc(-c3ccc(F)cc3)cc2n1`, with 20.6 µM (active). Turning to `C/C(=N\NC(=S)NCC(C)(C)C)c1cc(F)cc(F)c1O`, the “activation” value was 7.88%.

Take `O=[N+]([O-])c1ccccc1/C=C/C=N/n1c(-c2ccco2)n[nH]c1=S`: the Potency is 11.6 µM (active). Turning to `CCOC(=O)CCn1c(=O)c2cccn2c2cccnc21`, the Potency was 18.4 µM (active). With `N/C(=N\OC(=O)c1ccccc1Cl)c1ccncc1`, the Potency is 9.2 µM (active). For `c1coc(-c2ccnc(-n3cccc3)n2)c1`, the Potency was 2.59 µM (active). On the same count and under the same terms, then `Clc1ccc(-c2ccnc(-n3cccc3)n2)s1`, with 2.59 µM (active). `CC(C)=NNc1cnnc2ccc([N+](=O)[O-])cc12`: the Potency is 18.4 µM (active). `Cc1cc(C)c(C#N)c(OCC(=O)c2ccccc2)n1`: the Potency was 5.17 µM (active). Same read-out and setting: with `Cc1[nH]c2ccccc2c1N=Nc1ccccc1F` the figure was 4.11 µM (active).
